Bioassay records as filed in PubChem.
D1 ag = human D1 receptor agonism; P21728; HEK293 T-REx D1 cells, calcium flux, agonist mode; activation, % at 2 µM; 360,000 tested, 1% active; AID 504660; in the data active means activation above about 30%; further: 0% is about no effect
Target sequence (P21728 whole entry, looked up): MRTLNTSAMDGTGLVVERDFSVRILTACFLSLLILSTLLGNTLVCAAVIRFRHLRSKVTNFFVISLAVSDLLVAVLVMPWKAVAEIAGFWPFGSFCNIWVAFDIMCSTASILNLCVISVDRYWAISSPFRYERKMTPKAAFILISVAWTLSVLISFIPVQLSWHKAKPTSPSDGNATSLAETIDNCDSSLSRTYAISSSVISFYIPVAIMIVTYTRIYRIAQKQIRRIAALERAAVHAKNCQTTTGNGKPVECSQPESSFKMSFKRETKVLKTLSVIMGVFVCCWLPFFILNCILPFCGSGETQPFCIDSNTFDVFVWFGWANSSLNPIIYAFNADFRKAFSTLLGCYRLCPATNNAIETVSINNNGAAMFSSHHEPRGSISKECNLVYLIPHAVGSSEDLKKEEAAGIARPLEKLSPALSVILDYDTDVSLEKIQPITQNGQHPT
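Tetracycline-induced HEK293 TREx D1 cells, force-coupled to calcium signalling, were dye-loaded with a no-wash calcium kit. Compound was pin-added after a 10 s baseline. Fluorescence was read kinetically at 1 cycle/s for 180 s, with calcium rises flagged as agonism.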
DRD3 antagonist = D3 dopamine receptor (human) antagonism | P35462 | D3R cells, DiscoveRx beta-arrestin luminescence, antagonist mode; active compounds read low | AID 652054 | max response, negative = inhibition, % | 360,000 tested, 2.5% active; in the data active means max response below about -50%; inconclusive means no clear call, values can overlap the other calls; further: on the % scale 0 is the no-effect control and ±100 the full control effect
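Cells expressing the human receptor were seeded at 1500 cells/well, incubated overnight at 37 degrees C in 5% CO2, then exposed to library compounds with dopamine controls for 90 minutes at 37 degrees C before luminescent detection.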
D1 potentiator = human D1 dopamine receptor positive modulation; 360,000 tested, 0.036% active; P21728; HEK293 TREx D1 cells, calcium flux, dopamine EC20 potentiation; potentiation, % at 10 µM; in the data active means potentiation above about 30%; further: 0% is about no effect
D3 ag = D3 dopamine receptor (human) agonism; 410,000 tested, 0.58% active; D3R DiscoveRx beta-arrestin cells, luminescence, 90 min; P35462; AID 652048; max activation, %; in the data active means max activation above about 30%; further: 0% is about no effect
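Cells at 1500/well, incubated overnight, then treated with pinned compounds (dopamine as control) for 90 min at 37 degrees C. DiscoveRx reagent added for 30 - 60 minutes at room temperature; luminescence read.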
D1 antagonist = antagonists of human D1 dopamine receptor; activity change, negative = inhibition, % at 10 µM; 360,000 tested, 3.2% active; HEK293 TREx D1 cells, calcium flux, dopamine EC80; active compounds read low; in the data active means activity change below about -30%; further: on the % scale 0 is the no-effect control and ±100 the full control effect
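After overnight tetracycline induction at 30 C, force-coupled D1 HEK293 cells took up a no-wash calcium dye at room temperature. Compounds were added and monitored 180 s, and the response to EC80 dopamine was then recorded.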
* hit, by the source's call; ? = inconclusive; . = not tested or not shown; ! = not active in a repeat. Hits are enriched below; roughly 6.1% of the tested compounds scored in any of these assays.

SMILES | D1 ag | DRD3 antagonist | D1 potentiator | D3 ag | D1 antagonist
COc1cc2c(cc1OC)CN(C(=O)CSc1ccc(F)cc1)CC2 | 1 | -7 | -4 | -4 | -87*
CC(NS(=O)(=O)c1ccc(Cl)cc1)C(=O)OCC(=O)Nc1ccc(N(C)C)cc1 (stereo not given) | 1 | -13 | -1 | -2 | -45*
CCn1cnc2c(Nc3ccc(Cc4cccnc4)cc3)nc(C#N)nc21 | 3 | . | 4 | . | -2
COc1ccc(C[C@@H]2CN3C(=NC[C@@H]3C)N2C[C@H](C)NC(=O)c2ccc(C)c(Br)c2)cc1 | 2 | -22 | -3 | -32 | -7
Nc1nc(Cl)cc(N2CCC(c3cc(-c4ccc(Cl)cc4)n[nH]3)CC2)n1 | 10 | 34 | -4 | 15 | -8
CCOc1cccc(N2CCN(CCNC(=O)Nc3ccc(C)cc3)CC2)c1C | 14 | ? | -7 | 59* | -2
O=C(c1ccc(Sc2ccccc2)c([N+](=O)[O-])c1)N1CCOCC1 | 5 | -25 | 2 | -1 | -13
COc1ccc(/C=C2/CSC/C(=C/c3ccc(OC)c(OC)c3)C2=O)cc1OC | . | -50* | . | 1 | .
CC1CCN(C(=O)CCCN2C(=O)c3cccnc3Oc3ccc(Cl)cc32)CC1 | 14 | -65* | -5 | -16 | 2
Cc1ccccc1N(C(=O)c1snc(C(N)=O)c1N)C(C(=O)NC1CCCCC1)c1ccc(O)cc1 (stereo not given) | 5 | 4 | -6 | 2 | 10
Cc1ccc2nc(-c3ccccc3)c(Cc3ccccc3C(F)(F)F)n2c1 | . | -54* | . | -18 | .
COC(=O)c1ccc(COC(=O)[C@@H]2CC(O)CN2S(=O)(=O)c2ccccc2[N+](=O)[O-])cc1 (stereo not given in full) | 10 | 0 | -4 | -6 | -8
COc1cc(Cl)cc2c1Sc1ccccc1/C2=C/CCN(C)C | 18 | -77* | -9 | 1 | -62*
CN(C)CCCN(C(=O)c1ccc(S(=O)(=O)N(C)Cc2ccccc2)cc1)c1nc2cc3c(cc2s1)OCO3 | 20 | -9 | -3 | -11 | -55*
Cc1cc(C)cc(NC(=O)c2cc(C)n(Cc3cccs3)c2C)c1 | 4 | ? | 2 | -6 | 10
COC(=O)c1ccc(/C=C/C(=O)c2ccc(OC)cc2)cc1 | 6 | -28 | 5 | -17 | -38*
CCCc1nc2c(Cl)cc(C(F)(F)F)cn2c1Cc1ccc(OC)cc1C | . | 12 | . | 5 | .
CCCCN(C)C(=O)C1CCN(C/C(C)=C/c2ccccc2)CC1 | 0 | -65* | -4 | 1 | 12
O=C(N/N=C/c1cc2c(cc1Br)OCO2)c1ccccn1 | 1 | -5 | 1 | -18 | 0
O=C(/C=C/c1cccnc1)/C=C/c1cccnc1 | 3 | -102* | -2 | -17 | 17
FC(F)(F)c1nnc(-c2ccccc2)nc1Sc1ccc(Cl)cc1 | 7 | -93* | 7 | -9 | -2
COc1cc(OC)cc(C(=O)NCC2CCCN(Cc3ccc(SC)cc3)C2)c1 (stereo not given) | 4 | ? | -1 | -18 | -22
CCCCn1c(N)c(N(CC(C)C)C(=O)c2cc(-c3ccncc3)nc3ccccc23)c(=O)[nH]c1=O | 3 | 27 | 2 | 9 | -1
CCc1c(C2(O)CCCCC2)[nH]c2cc(C(F)(F)F)ccc12 | 32* | -8 | 0 | -24 | 12
O=[N+]([O-])c1cc(CN2CCN(c3ccccc3)CC2)c(O)c2ncccc12 | 1 | -109* | 16 | -43 | -11
SMILES | D1 ag | DRD3 antagonist | D1 potentiator | D3 ag | D1 antagonist
CCOC(=O)c1cccc(NC(=O)CCc2nc(-c3ccccc3F)no2)c1 | 10 | 10 | -2 | 0 | 1
Cc1cccc(N2C(=O)CN=C2Nc2nc(C)cc(C)n2)c1 | -2 | 21 | -3 | 0 | -32*
CCN1C[C@@H]2[C@@H]3C(=O)N(C)C(=O)[C@@H]3[C@](Cc3ccccc3)(C(=O)OC)N2C1=NC1CCCCC1 | . | -5 | . | -23 | .
Cc1oc(-c2cccs2)nc1CN1CCN(CC(C)C)C(CCO)C1 (stereo not given) | 1 | -11 | 2 | -4 | -9
Cc1cc(C)c2sc(N(CCCN(C)C)C(=O)c3ccc(Br)s3)nc2c1 | 6 | -20 | -6 | -7 | -3
COc1ccccc1C(=O)n1nc(-c2ccco2)nc1N | 0 | 5 | -2 | 0 | -82*
O=C(/C=C/c1ccc([N+](=O)[O-])cc1)c1cccs1 | 1 | -10 | 2 | -3 | 0
O=C(Nc1cccc(Cl)c1)OCCOC(=O)Nc1cccc(Cl)c1 | . | -5 | . | 4 | .
Cc1ccc(CSCC(=O)N2CCN(c3cc(Cl)ccc3C)CC2)cc1 | 7 | . | 2 | 4 | 12
CC(=NNC(=S)N1CC2CCC(CC2)C1)c1cccc(C)n1 | . | -73* | . | 1 | .
COc1cc(OC)cc(C(=O)N2CCN(C(=O)COc3ccccc3)CC2)c1 | -1 | . | 1 | 4 | 3
Cc1cccc(C)c1OCC(O)CN1CCN(c2ccccc2)CC1 (stereo not given) | 2 | -15 | -2 | 63* | -6
CCc1ccc(C(C)NC(=O)c2ccc3c(c2)OCO3)cc1 (stereo not given) | 6 | -5 | 0 | 1 | -42*
Cn1cc(Cl)c(C(=O)Nc2cnn(Cc3ccc(F)cc3)c2)n1 | 5 | -6 | -4 | -5 | -42*
Cc1cccc(-c2noc(-c3ccc(NCc4ccco4)c([N+](=O)[O-])c3)n2)c1 | 22 | . | 2 | -9 | -15
O=C(CCc1nnc(Cc2c[nH]c3ccccc23)o1)NCC1CC12CCCCC2 (stereo not given) | 1 | ? | -2 | -12 | 4
COc1ccc(-n2nnnc2C2CCN(S(=O)(=O)c3ccc(NC(C)=O)cc3)CC2)cc1 | 0 | . | -1 | 17 | -4
O=C(NCCc1ccccc1)c1ccc2c(c1)N(Cc1c(F)cccc1Cl)C(=O)CS2 | 5 | . | -1 | -4 | -2
COc1cc(Cl)ccc1OC1(C)CCN(Cc2ccc3ccccc3c2)C1 (stereo not given) | . | -116* | . | -8 | .
COc1ccc([C@H]2CC(=O)C=C(c3ccc(F)nc3)C2)cc1OC | -1 | 23 | -5 | 8 | 7
COC(=O)C(Cc1c[nH]c2ccccc12)NC(=O)COc1ccc(Cl)cc1Cl (stereo not given) | 4 | . | 0 | -5 | -32*
Cc1ccc(-c2noc(CCC(=O)NCCN3CCOCC3)n2)cc1 | 1 | 5 | -1 | -4 | 11
CCOc1ccc2[nH]c(=O)c(CN(Cc3ccco3)Cc3nnnn3Cc3ccccc3)cc2c1 | 0 | -5 | -9 | 5 | -44*
Cc1nc2ccccc2n1CC(=O)NCc1ccccc1 | 7 | -50* | 2 | -2 | -7
COC(=O)c1c(-c2ccc(Br)cc2)csc1NC(=O)Cc1ccc(OC)c(OC)c1 | 1 | 21 | 0 | 12 | -3
O=C1CC(c2ccccc2)CC2=C1CN(C1CCCCC1)CN2 (stereo not given) | 0 | -79* | -4 | -3 | -16
O=c1c([N+](=O)[O-])c(NCCN2CCCCCC2)c2ccccc2n1-c1ccccc1 | 0 | -98* | 0 | -16 | 13
CC(C)C(=O)Nc1ccc(-c2csc(-c3ccccc3)n2)cc1 | 1 | -11 | -3 | 2 | -38*
CC(C)CCn1nnnc1C(c1ccc(F)cc1)N1CCN(C(=O)c2ccco2)CC1 (stereo not given) | 1 | -76* | 6 | 0 | 10
